The results in this text go back to PubChem BioAssay (NCATS).

Test [1] in a line: AP1 Signaling Pathway (AID 357). Also: % is scaled to controls: 0 for no effect and ±100 for the full control effect. The note with it: ME-180 AP-1-bla reporter, EGF-induced, beta-lactamase ratio, 5 h. The essentials: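 AP-1-bla ME-180 cells, Opti-MEM + 0.5% dialyzed FBS, plated overnight 37 °C. Cpd titration + EC50 EGF, 5 h 37 °C. CCF4 2.5 h RT; ex 405, em 460/530 ratio → %activity, AC50.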
Test [2] concerns the target Cytochrome P450 1A2 (Homo sapiens) (UniProt P05177). Put plainly: p450-cyp1a2 (AID 410; calls by dose curve; also: potency is read from the fitted curve at half-maximal effect;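 as to activity change, negative = inhibition: -100% = full effect of reference inhibitor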). The note with it: recombinant CYP1A2, luciferin-ME demethylation, luminescence; series mostly up to 57 µM. Put shortly: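 Read-out is luminescence from luciferin produced by CYP1A2 demethylation of Luciferin-ME (100uM, at Km). Detection reagent stopped the 60 min NADPH-dependent reaction; signals were normalized to 57 uM furafylline.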

A short description of test [3]: Stat Signaling Pathway (AID 446).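 Also: ME-180 cervical cancer cells given 40 pM IL-6 alongside compound; SIE-controlled beta-lactamase reporter measured as 460/530 nm FRET emission ratio; % is scaled to controls: 0 for no effect and ±100 for the full control effect.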 The note with it: ME-180 (cervical carcinoma) SIE beta-lactamase reporter, IL-6 stimulated, 5 h. Put shortly:
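Overnight-plated ME-180 cells bearing a STAT Inducible Element beta-lactamase reporter; 5 h co-exposure to compound and 40 pM IL-6; values normalized to 300 pM IL-6 and 125 nM JAK inhibitor controls.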

For test [4], the target named is Mitogen-activated protein kinase 10 (Mus musculus) (UniProt Q61831). Put plainly: JNK3 AlphaScreen Assay (AID 530).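 Also: kinase came from lysate of stimulated human HepG2 cells; % is scaled to controls: 0 for no effect and ±100 for the full control effect.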 The note with it: JNK3 lysate, c-Jun phosphorylation; series mostly up to 57.1 µM. The essentials: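 Biotinylated GST-cJun(1-79) served as substrate for JNK3 in HepG2 lysates stimulated with IL-1beta and TNF-alpha. ATP was 10 uM final, pH 7.6. Ser73 phosphorylation was quantified by AlphaScreen (680 nm excitation).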
A general note: Alpha assays give light when donor and acceptor beads are brought close together.

Test [5] addresses 3',5'-cyclic-AMP phosphodiesterase 4B (Homo sapiens) (UniProt Q07343). The test is described as follows: qHTS Assay for Inhibitors of PDE-IV (AID 607; active = well fitted activation curve with a large enough effect in the main read-out, with a control signal flat, not every such curve was filed as active; also: % of control where 0% means no effect). The note with it: HEK293 ACTOne CNG channel cells, membrane potential fluorescence; series mostly up to 22.9 µM. Put shortly: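 Live HEK293 cells with a modified cyclic nucleotide-gated (CNG) channel report intracellular cAMP via membrane-potential dye fluorescence (ex 535/em 590 nm). Endogenous PDE-IV was targeted. Compounds were tested at up to 22.9 uM final; RO 20-1724 100 uM served as control.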
(qHTS replaces the single test concentration by a dilution series.)

The nature of test [6]: NFAT Signaling Pathway (AID 444).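 Also: carbachol stimulus at about its EC50 of 1 µM final; % is scaled to controls: 0 for no effect and ±100 for the full control effect.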 The note with it: Jurkat NFAT-bla M1, carbachol, beta-lactamase ratio, 5 h; at 38 µM (top of the series) unless noted. Put shortly: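 Jurkat cells carrying an NFAT-driven β-lactamase reporter and co-transfected muscarinic M1 receptor were treated with compound plus carbachol (1 uM final, an EC50 level) for 5 h at 37 °C. CCF4 loading followed for 1 h at RT; 460/530 nm ratio gave %activity.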

The target of test [7] is Glucocorticoid receptor (Homo sapiens) (UniProt P04150). The test is described as follows: GR-GFP Redistribution (AID 450;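 active = compounds whose dose series gives a full or clear partial fitted curve of increased nuclear translocation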; also: potency is read from the fitted curve at half-maximal effect). The conditions noted are these: U2OS GR-GFP nuclear translocation, laser cytometry, 2 h.
Sequence of Glucocorticoid receptor (Homo sapiens) (P04150 whole entry, looked up, the tested form may be a part): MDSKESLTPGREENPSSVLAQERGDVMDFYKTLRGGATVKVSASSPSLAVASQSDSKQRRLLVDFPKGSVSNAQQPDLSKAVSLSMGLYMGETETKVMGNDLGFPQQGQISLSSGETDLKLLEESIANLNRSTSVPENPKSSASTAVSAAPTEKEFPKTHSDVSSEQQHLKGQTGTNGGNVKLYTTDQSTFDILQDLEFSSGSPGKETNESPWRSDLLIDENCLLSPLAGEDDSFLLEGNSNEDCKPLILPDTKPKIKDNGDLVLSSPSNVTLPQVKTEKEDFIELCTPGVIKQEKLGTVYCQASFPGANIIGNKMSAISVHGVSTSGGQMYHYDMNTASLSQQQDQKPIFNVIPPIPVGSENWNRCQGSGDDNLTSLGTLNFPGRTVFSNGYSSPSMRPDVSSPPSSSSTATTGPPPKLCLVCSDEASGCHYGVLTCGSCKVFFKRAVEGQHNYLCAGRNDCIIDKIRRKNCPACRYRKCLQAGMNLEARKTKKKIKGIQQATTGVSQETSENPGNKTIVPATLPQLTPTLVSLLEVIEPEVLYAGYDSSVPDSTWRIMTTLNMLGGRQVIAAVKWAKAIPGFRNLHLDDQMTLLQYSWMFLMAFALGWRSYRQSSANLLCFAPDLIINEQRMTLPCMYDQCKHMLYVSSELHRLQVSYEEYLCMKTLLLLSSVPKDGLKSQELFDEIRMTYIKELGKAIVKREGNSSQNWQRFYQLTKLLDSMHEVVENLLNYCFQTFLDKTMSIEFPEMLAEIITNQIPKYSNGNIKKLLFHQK
Test [8] in a line: Cell Viability - BJ (AID 421; calls by dose curve;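 also: potency is read from the fitted curve at half-maximal effect; cells exposed to compound for 40 hours at 37 °C before readout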). The conditions noted are these: BJ fibroblast viability, qHTS. Put shortly: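 Quantitative HTS: ATP depletion in BJ cells after 40 hr compound exposure in complete culture medium, detected with CellTiter-Glo; AC50 from standard Hill fits.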
The nature of test [9]: Cell Viability - Jurkat (AID 426;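 active = dose-dependent loss of cell ATP signal giving a full or clear fitted curve, ranked by lower potency value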;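 also: potency is read from the fitted curve at half-maximal effect; cells exposed to compound for 40 hours at 37 °C before ATP read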). The note with it: qHTS. Put shortly: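 Cytotoxicity was scored as loss of cellular ATP, measured by luciferase-based luminescence, in Jurkat clone E6-1 cells after 40 h compound treatment; tamoxifen and doxorubicin served as positive controls.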
The nature of test [10]: Cell Viability - Hek293 (AID 427;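 active = compounds whose dose-response curve shows a full or clear partial loss of cell viability, called from curve shape rather than a numeric limit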;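 also: potency is read from the fitted curve at half-maximal effect; cells exposed to compound for 40 hours at 37 °C before reading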). The note with it: qHTS. Put shortly:
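AC50 values derive from Hill-modelled concentration-response of ATP-based luminescence, normalized between DMSO-only and 100 uM tamoxifen controls. Cells were exposed in complete culture medium for 40 hr at 37 °C before detection.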

The nature of test [11]: Cell Viability - MRC5 (AID 434; calls by dose curve;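 also: potency is read from the fitted curve at half-maximal effect; potency reflects cytotoxicity seen as loss of intracellular ATP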). The conditions noted are these: MRC5 lung fibroblast viability, qHTS. Put shortly: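 Decrease in intracellular ATP, quantified by luciferase light output, reflects compound toxicity toward MRC5 cells exposed for 40 hr in complete culture medium. Concentration-response curves, scaled between DMSO and 100 uM tamoxifen, gave AC50 values.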
Test [12] is described as follows: Cell Viability - SK-N-SH (AID 435; calls by dose curve;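 also: potency is read from the fitted curve at half-maximal effect; compound exposure lasted 40 h at 37 °C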). The conditions noted are these: SK-N-SH neuroblastoma cell viability qHTS. Put shortly: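 SK-N-SH human neuroblastoma cells (1500/well) were exposed to compounds in complete medium for 40 h at 37 °C, and intracellular ATP was then measured by CellTiter-Glo luminescence. AC50 was taken from Hill fits, normalized to DMSO and 100 uM tamoxifen.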

Test [13] is described as follows: Cell Viability - NIH 3T3 (AID 541; active = well fitted curve in the direction sought with a large enough effect; an effect the other way counts as inactive or inconclusive;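 also: plate controls were DMSO alone for no effect and tamoxifen positive control for full effect; nearly all actives have a fitted effect of over 25% in size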). The note with it: NIH 3T3 cell viability, qHTS; activity change, negative = cytotoxicity: at 92.2 µM (top of the series). The essentials: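 In this cytotoxicity screen, acute toxicity is scored as an ATP drop measured by CellTiter-Glo in NIH 3T3 fibroblasts following a 40 hr, 37 °C incubation with compound.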
Test [14] is described as follows: Cell Viability - HUV-EC-C (AID 542; active = well fitted curve in the direction sought with a large enough effect; an effect the other way counts as inactive or inconclusive; also: % is scaled to controls: 0 for no effect and ±100 for the full control effect; nearly all actives have a fitted effect of over 35% in size). The note with it: HUV-EC-C endothelial cell viability, qHTS; series mostly up to 92.2 µM. The essentials:
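Concentration-dependent ATP loss in HUV-EC-C cells is the measure. Exposure lasts 40 hr at 37 °C; luminescence follows CellTiter-Glo addition, and Hill fits give AC50.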

The nature of test [15]: Cell Viability - H-4-II-E (AID 543; active = well fitted curve in the direction sought with a large enough effect; an effect the other way counts as inactive or inconclusive; also: % is scaled to controls: 0 for no effect and ±100 for the full control effect; nearly all actives have a fitted effect of over 35% in size). The conditions noted are these: H-4-II-E rat hepatoma viability; series mostly up to 92.2 µM. The essentials: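 AC50 from Hill-modelled qHTS concentration-response curves. H-4-II-E rat hepatoma cells in complete medium, 40 hr exposure at 37 °C, viability by CellTiter-Glo ATP luminescence.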
A short description of test [16]: Cell Viability - Renal Proximal Tubule (AID 545; active = well fitted curve in the direction sought with a large enough effect; an effect the other way counts as inactive or inconclusive;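 also: 0% = DMSO only and -100% = 100 µM tamoxifen; nearly all actives have a fitted effect of over 40% in size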). The conditions noted are these: renal proximal tubule cells viability, primary cells of rat origin; activity change, negative = cytotoxicity: at 91.7 µM (top of the series). Put shortly: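 Primary rat renal proximal tubule cells (1000/well) were treated with compounds for 40 hr at 37 °C in complete medium. Intracellular ATP was measured by CellTiter-Glo luminescence, and AC50 values came from Hill-equation fits of concentration-response data.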

Test [17] in a line: Cellular Toxicity (caspase-3) HepG2 (AID 654; active = well fitted curve in the direction sought with a large enough effect; an effect the other way counts as inactive or inconclusive;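 also: cells exposed to compound for 16 hours before reading; 0% = DMSO alone and 100% = caspase signal from 100 µM tamoxifen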). The note with it: HepG2 caspase-3 activation, luminescence; series mostly up to 92.2 µM. Put shortly:
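Concentration-response AC50 values reflect caspase-3/7 induction in HepG2 cells after 16 hours of compound exposure, quantified by luminescence from liberated aminoluciferin and referenced to 100 uM tamoxifen as full stimulation.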

Test [18] in a line: Cellular Toxicity (caspase-3) Jurkat (AID 655; active = well fitted curve in the direction sought with a large enough effect; an effect the other way counts as inactive or inconclusive;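 also: cells exposed to compound for 16 h at 37 °C before reading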). The conditions noted are these: Jurkat caspase-3 activation, luminescence; series mostly up to 92.2 µM. The essentials: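 Jurkat cells (5000/well) in complete medium were treated with compounds for 16 hr at 37 °C, then Caspase-Glo 3/7 luminescence was read after 20 min at room temperature. Data normalized to DMSO (basal) and 100 uM tamoxifen (100%); AC50 from Hill fit.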

Test [19] has as its target Glucocorticoid receptor (Homo sapiens) (UniProt P04150). The test is described as follows: GR-EFC Redistribution (AID 451; calls by dose curve; also: potency is read from the fitted curve at half-maximal effect). The conditions noted are these: CHO-K1 GR-EFC translocation, beta-gal luminescence, 2 h. The essentials: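 CHO-K1 cells stably expressing nuclear-localized β-gal enzyme acceptor and GR fused C-terminally to the enzyme donor fragment; ligand-driven nuclear translocation restores β-gal by complementation. Compounds titrated up to 46 uM final, 2 h at 37 °C; luminescence read.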

Values without a mark were called inactive. Inconclusive results are not listed. Activity calls are given as the source filed them. Unless noted, calls follow the shape of the dose curve; as a rule, active = well fitted curve in either direction with a large enough effect (not every such curve was filed as active); inconclusive = small, poorly fitted or top-dose-only effect, or another doubt; inactive = flat fitted curve, though single readings scatter. Bounds are passed on as bounds.

Sequence of Cytochrome P450 1A2 (Homo sapiens) (P05177 whole entry, looked up): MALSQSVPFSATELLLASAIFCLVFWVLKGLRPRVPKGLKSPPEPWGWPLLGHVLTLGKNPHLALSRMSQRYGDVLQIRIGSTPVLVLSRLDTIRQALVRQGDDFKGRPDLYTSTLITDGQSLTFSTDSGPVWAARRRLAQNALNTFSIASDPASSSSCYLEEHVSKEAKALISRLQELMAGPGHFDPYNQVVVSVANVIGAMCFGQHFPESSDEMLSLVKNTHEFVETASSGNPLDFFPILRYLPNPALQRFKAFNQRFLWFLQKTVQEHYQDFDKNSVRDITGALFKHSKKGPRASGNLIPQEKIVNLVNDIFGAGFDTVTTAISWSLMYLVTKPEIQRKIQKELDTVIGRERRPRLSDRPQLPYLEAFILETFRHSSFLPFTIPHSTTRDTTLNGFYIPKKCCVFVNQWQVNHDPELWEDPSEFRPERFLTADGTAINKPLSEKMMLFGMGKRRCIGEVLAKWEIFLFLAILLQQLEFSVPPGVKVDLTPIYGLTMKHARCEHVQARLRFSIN
Sequence of 3',5'-cyclic-AMP phosphodiesterase 4B (Homo sapiens) (Q07343 whole entry, looked up): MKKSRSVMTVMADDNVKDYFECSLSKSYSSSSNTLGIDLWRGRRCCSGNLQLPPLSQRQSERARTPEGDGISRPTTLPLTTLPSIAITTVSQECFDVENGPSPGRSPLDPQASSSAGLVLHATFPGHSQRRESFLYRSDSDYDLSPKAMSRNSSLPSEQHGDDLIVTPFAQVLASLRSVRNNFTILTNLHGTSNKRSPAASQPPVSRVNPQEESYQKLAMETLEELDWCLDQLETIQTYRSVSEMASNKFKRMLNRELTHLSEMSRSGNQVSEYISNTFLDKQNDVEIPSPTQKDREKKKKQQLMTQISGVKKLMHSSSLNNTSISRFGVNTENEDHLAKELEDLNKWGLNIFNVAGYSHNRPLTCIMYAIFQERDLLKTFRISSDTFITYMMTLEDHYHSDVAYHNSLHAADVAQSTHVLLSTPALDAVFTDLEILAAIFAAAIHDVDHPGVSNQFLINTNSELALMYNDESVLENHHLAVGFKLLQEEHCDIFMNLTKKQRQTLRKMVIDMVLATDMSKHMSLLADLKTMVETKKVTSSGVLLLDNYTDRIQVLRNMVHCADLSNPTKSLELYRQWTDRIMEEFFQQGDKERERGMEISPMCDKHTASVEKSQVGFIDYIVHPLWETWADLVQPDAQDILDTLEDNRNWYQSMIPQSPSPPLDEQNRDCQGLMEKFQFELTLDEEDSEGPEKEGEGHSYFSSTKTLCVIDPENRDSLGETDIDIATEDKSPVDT

For `CN=c1nc(-c2ccccc2)n(-c2ccccc2)s1`, in test [1] (at 38 µM (top of the series)), the activity change, negative = inhibition is 20.8%. Moreover, the Potency in [2] was 5.01 µM (active). For the same molecule, the activity, negative = inhibition in test [3] (at 38 µM (top of the series)) is 8.46%. In [4], the Potency entry is “inactive”. In addition, the call in [5] was inactive.
`Cc1ccc(C(=O)c2ccc(CC(=O)O)n2C)cc1`: the figures for the activity change, negative = inhibition in test [1] (at 17.2 µM (top of the series)) and in test [6] were 6.83% and -1.3% [at 17.2 µM], respectively. Also, the Potency entry in test [2] and in test [4] was “inactive” throughout. Further, the activity, negative = inhibition in test [3] (at 17.2 µM (top of the series)) was -8.7%. Further, the result in test [5] was inactive.
Regarding `O=c1[nH]c2cc(Cl)c(Cl)cc2[nH]c1=O`, the activity change, negative = inhibition in test [1] (at 38 µM (top of the series)) is -8.09%; in test [6], 4.68%. For the same molecule, in [3] (at 38 µM (top of the series)), the activity, negative = inhibition was -0.584%. Moreover, the Potency in test [7] was above 46 µM. In [5], the result was inactive.
For `CC1(C)S[C@@H]2[C@H](NC(=O)[C@H](N)c3ccccc3)C(=O)N2[C@H]1C(=O)O`, the activity change, negative = inhibition was 6.1% in test [1] (at 17.2 µM (top of the series)) and 3.92% [at 17.2 µM] in test [6]. The Potency in test [8], in [9], in test [10], in test [11] and in [12] was above 92 µM throughout. Moreover, the activity, negative = inhibition in [3] (at 17.2 µM (top of the series)) was 1.21%. The Potency entry in test [4], in [13], in test [14], in test [15], in test [17] and in [18] was “inactive” in each case. In addition, the activity change, negative = cytotoxicity in test [16] is -5.39%.
With `N#C/C(=C\c1ccc(O)c(O)c1)C(=O)c1ccc(O)c(O)c1`, the activity change, negative = inhibition was -8.79% in test [1] (at 38 µM (top of the series)) and -9.14% in test [6]. Further, the figures for the Potency in test [2] and in test [19] were 31.6 µM (active) and above 46 µM, respectively. The result in [5] was inactive.
Consider `O=S(=O)(c1cccc2c(I)cccc12)N1CCCNCC1`, for which the activity change, negative = inhibition in [1] (at 38 µM (top of the series)) was 5.61%; in test [6] it was -18.6%. For the same molecule, the Potency was 10 µM (active) in [2] and above 46 µM in [7]. In addition, the Potency result in test [4] is “inactive”. Also, the outcome in test [5] was inactive.
With `NCCNC(=O)c1ncsc1-c1cccc(F)c1`, the activity change, negative = inhibition was 0.181% in test [1] (at 38 µM (top of the series)) and -3.73% in test [6]. Moreover, in test [2], the Potency was 10 µM (active). Moreover, the activity, negative = inhibition in test [3] (at 38 µM (top of the series)) was 3.48%. The Potency result in test [4] is “inactive”. For the same molecule, the outcome in test [5] was inactive.
On to `COc1ccccc1CNCCCCCCNCCCCCCCCNCCCCCCNCc1ccccc1OC`, for which, in test [1] (at 38 µM (top of the series)), the activity change, negative = inhibition is -8.92%. For the same molecule, the Potency result in test [2] and in [4] was “inactive” in each case. Further, the Potency in test [19] was above 46 µM. Moreover, the molecule was called inactive in test [5].
Consider `O=c1[nH]c2cc(C(F)(F)F)ccc2n1-c1cc(C(F)(F)F)ccc1O`, for which the activity change, negative = inhibition in [1] (at 38 µM (top of the series)) is -14.9%; in [6] it was 7.55%. The Potency in [7] and in test [19] was above 46 µM in each case. The molecule was classed as inactive in [5].
Turning to `CC(=O)SCC[N+](C)(C)C`, the activity change, negative = inhibition in test [1] (at 38 µM (top of the series)) is 9.91%; in [6], 9.71%. Besides, the Potency result in test [2] and in [4] was “inactive” in each case. In [3] (at 38 µM (top of the series)), the activity, negative = inhibition was 1.77%. Also, the molecule was classed as inactive in [5].
